The record followed here is PMC10812921, “Transcriptional Coactivator BOB1 (OBF1, OCA-B) Modulates the Specificity of DNA Recognition by the POU-Domain Factors OCT1 and OCT2 in a Monomeric Configuration”.

For assay [1], the target named is POU1 (OCT1 POU domain) (human, UniProt P14859 260-458). Kind of assay: EMSA-SELEX-seq; no BOB1; 20 mM Tris-HCl pH 7.6, 140 mM NaCl, 10% glycerol, 0.5 mM EDTA, 0.05% Triton X-100, 0.1 mg/mL BSA, 0.1 mg/mL poly(dI-dC), 5 mM DTT, room temperature, 20 min; high values mean tight binding. As to conditions: protein: recombinant; dsDNA, one strand shown. In outline:
(§1)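 Binding preference is reported as the percentage of sequenced 8-mers that match a motif pattern. Tagged POU-domain proteins were made in E. coli BL21, purified under denaturing conditions and renatured. A 30 ng portion was combined with 300 ng of a PCR-amplified double-stranded random 35-nt library, with or without 28 ng coactivator protein, in 20 μL Tris–HCl pH 7.6 binding buffer for 20 min at RT. Complex bands were excised from native 6% PAGE, eluted and PCR-amplified over four rounds before Illumina sequencing.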
(In general: Mobility shift assays separate free from complexed probe on a gel.)

Assay [2] has as its target T1, POU2 (OCT2 POU domain) (human, UniProt P09086 175-386).
T1 sequence: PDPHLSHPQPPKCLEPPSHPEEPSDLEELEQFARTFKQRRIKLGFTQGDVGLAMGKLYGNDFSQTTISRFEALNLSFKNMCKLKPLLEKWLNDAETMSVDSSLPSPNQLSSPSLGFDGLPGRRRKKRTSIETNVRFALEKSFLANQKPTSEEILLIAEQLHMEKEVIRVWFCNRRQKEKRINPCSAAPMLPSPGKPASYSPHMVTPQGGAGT
The description is as above. As to conditions: protein: recombinant; dsDNA, one strand shown. The procedure, abridged: as §1

The target in assay [3] is POU1 (OCT1 POU domain);BOB1 (OBF1, OCA-B) (human;human, UniProt P14859;Q16633 260-458;1-256, |). Description: EMSA-SELEX-seq; with BOB1 (ternary complex band); 20 mM Tris-HCl pH 7.6, 140 mM NaCl, 10% glycerol, 0.5 mM EDTA, 0.05% Triton X-100, 0.1 mg/mL BSA, 0.1 mg/mL poly(dI-dC), 5 mM DTT, room temperature, 20 min; high values mean tight binding. As to conditions: protein: recombinant;recombinant; copies: 1;1; dsDNA, one strand shown. In outline:
as §1

Assay [4] deals with T2, POU2 (OCT2 POU domain);BOB1 (OBF1, OCA-B) (human;human, UniProt P09086;Q16633 175-386;1-256, |).
T2 sequence 1: T1 sequence
T2 sequence 2: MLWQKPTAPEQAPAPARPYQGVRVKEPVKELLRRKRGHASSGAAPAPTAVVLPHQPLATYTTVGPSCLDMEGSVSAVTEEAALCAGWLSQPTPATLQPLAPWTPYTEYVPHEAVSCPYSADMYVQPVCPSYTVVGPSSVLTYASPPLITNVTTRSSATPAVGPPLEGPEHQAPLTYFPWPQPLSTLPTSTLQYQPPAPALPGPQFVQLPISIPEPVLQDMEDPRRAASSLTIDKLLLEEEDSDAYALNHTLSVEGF
The assay is described as above. The note with it: protein: recombinant;recombinant; copies: 1;1; dsDNA, one strand shown. In outline: as §1

Sequence of POU1 (OCT1 POU domain) (P14859 260-458): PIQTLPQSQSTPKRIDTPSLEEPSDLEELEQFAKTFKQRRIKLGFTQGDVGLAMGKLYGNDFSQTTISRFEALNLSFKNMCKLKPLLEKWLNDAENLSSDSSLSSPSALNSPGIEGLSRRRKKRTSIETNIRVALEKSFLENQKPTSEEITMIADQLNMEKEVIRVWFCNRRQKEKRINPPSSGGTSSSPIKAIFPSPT

As to AATATAAA, the binding signal in assay [1] is 0.156 % of ANNNNAAN 8-mers; in assay [2], 0.178 % of ANNNNAAN 8-mers; in assay [3], 0.107 % of ANNNNAAN 8-mers; in assay [4], 0.101 % of ANNNNAAN 8-mers.

With AGACTAAT, the binding signal in assay [1] is 0.0744 % of ANNNNAAN 8-mers; in assay [2], 0.102 % of ANNNNAAN 8-mers; in assay [3], 0.0507 % of ANNNNAAN 8-mers; in assay [4], 0.066 % of ANNNNAAN 8-mers.

Consider ATTCAAAC, for which the binding signal in assay [1] is 0.153 % of ANNNNAAN 8-mers; in assay [2], 0.15 % of ANNNNAAN 8-mers; in assay [3], 0.199 % of ANNNNAAN 8-mers; in assay [4], 0.125 % of ANNNNAAN 8-mers.

For ACTCTAAG, the binding signal was 0.0214 % of ANNNNAAN 8-mers in assay [1], 0.0224 % of ANNNNAAN 8-mers in assay [2], 0.0258 % of ANNNNAAN 8-mers in assay [3] and 0.0206 % of ANNNNAAN 8-mers in assay [4].

With ATTGTAAA, the binding signal in assay [1] is 0.116 % of ANNNNAAN 8-mers; in assay [2], 0.106 % of ANNNNAAN 8-mers; in assay [3], 0.144 % of ANNNNAAN 8-mers; in assay [4], 0.0925 % of ANNNNAAN 8-mers.

AGGGTAAT: the binding signal in assay [1] was 0.186 % of ANNNNAAN 8-mers; in assay [2], 0.279 % of ANNNNAAN 8-mers; in assay [3], 0.12 % of ANNNNAAN 8-mers; in assay [4] it was 0.129 % of ANNNNAAN 8-mers.

On to ACCTAAAG, for which the binding signal in assay [1] was 0.0145 % of ANNNNAAN 8-mers; in assay [2], 0.0173 % of ANNNNAAN 8-mers; in assay [3], 0.0219 % of ANNNNAAN 8-mers; in assay [4], 0.0223 % of ANNNNAAN 8-mers.

As to ATTTAAAT, the binding signal is 2.83 % of ANNNNAAN 8-mers in assay [1], 2.38 % of ANNNNAAN 8-mers in assay [2], 0.709 % of ANNNNAAN 8-mers in assay [3] and 0.832 % of ANNNNAAN 8-mers in assay [4].

Consider AACCTAAA, for which the binding signal in assay [1] was 0.0206 % of ANNNNAAN 8-mers; in assay [2], 0.0391 % of ANNNNAAN 8-mers; in assay [3], 0.0242 % of ANNNNAAN 8-mers; in assay [4], 0.0264 % of ANNNNAAN 8-mers.

With AAGGAAAT, the binding signal in assay [1] was 0.199 % of ANNNNAAN 8-mers; in assay [2], 0.157 % of ANNNNAAN 8-mers; in assay [3], 0.288 % of ANNNNAAN 8-mers; in assay [4] it was 0.171 % of ANNNNAAN 8-mers.

Take AAGCTAAG: the binding signal in assay [1] is 0.0248 % of ANNNNAAN 8-mers; in assay [2], 0.0322 % of ANNNNAAN 8-mers; in assay [3], 0.0187 % of ANNNNAAN 8-mers; in assay [4], 0.0272 % of ANNNNAAN 8-mers.

On to ACACGAAA, for which the binding signal was 0.0332 % of ANNNNAAN 8-mers in assay [1], 0.027 % of ANNNNAAN 8-mers in assay [2], 0.0386 % of ANNNNAAN 8-mers in assay [3] and 0.0215 % of ANNNNAAN 8-mers in assay [4].

Take ACGCCAAA: the binding signal was 0.0133 % of ANNNNAAN 8-mers in assay [1], 0.0219 % of ANNNNAAN 8-mers in assay [2], 0.016 % of ANNNNAAN 8-mers in assay [3] and 0.0223 % of ANNNNAAN 8-mers in assay [4].

With AGGAGAAA, the binding signal in assay [1] is 0.0572 % of ANNNNAAN 8-mers; in assay [2], 0.0541 % of ANNNNAAN 8-mers; in assay [3], 0.0539 % of ANNNNAAN 8-mers; in assay [4], 0.0471 % of ANNNNAAN 8-mers.

In the case of ATAGGAAG, the binding signal is 0.0576 % of ANNNNAAN 8-mers in assay [1], 0.0696 % of ANNNNAAN 8-mers in assay [2], 0.0585 % of ANNNNAAN 8-mers in assay [3] and 0.0561 % of ANNNNAAN 8-mers in assay [4].

Consider ATCTTAAT, for which the binding signal in assay [1] is 0.126 % of ANNNNAAN 8-mers; in assay [2] it was 0.176 % of ANNNNAAN 8-mers; in assay [3], 0.103 % of ANNNNAAN 8-mers; in assay [4], 0.135 % of ANNNNAAN 8-mers.

For the sequence ATGCCAAG, the binding signal in assay [1] was 0.0305 % of ANNNNAAN 8-mers; in assay [2], 0.0357 % of ANNNNAAN 8-mers; in assay [3], 0.025 % of ANNNNAAN 8-mers; in assay [4] it was 0.0248 % of ANNNNAAN 8-mers.

In the case of AAATCAAA, the binding signal in assay [1] is 0.133 % of ANNNNAAN 8-mers; in assay [2], 0.117 % of ANNNNAAN 8-mers; in assay [3], 0.194 % of ANNNNAAN 8-mers; in assay [4], 0.136 % of ANNNNAAN 8-mers.

Turning to AGTAAAAG, the binding signal in assay [1] was 0.061 % of ANNNNAAN 8-mers; in assay [2] it was 0.0662 % of ANNNNAAN 8-mers; in assay [3], 0.0913 % of ANNNNAAN 8-mers; in assay [4], 0.0578 % of ANNNNAAN 8-mers.

For AACCAAAG, the binding signal is 0.0336 % of ANNNNAAN 8-mers in assay [1], 0.038 % of ANNNNAAN 8-mers in assay [2], 0.0539 % of ANNNNAAN 8-mers in assay [3] and 0.0231 % of ANNNNAAN 8-mers in assay [4].

Take ATCCAAAA: the binding signal in assay [1] was 0.0591 % of ANNNNAAN 8-mers; in assay [2], 0.0414 % of ANNNNAAN 8-mers; in assay [3], 0.0722 % of ANNNNAAN 8-mers; in assay [4] it was 0.0446 % of ANNNNAAN 8-mers.

For ACGAAAAC, the binding signal was 0.0256 % of ANNNNAAN 8-mers in assay [1], 0.0259 % of ANNNNAAN 8-mers in assay [2], 0.0289 % of ANNNNAAN 8-mers in assay [3] and 0.0264 % of ANNNNAAN 8-mers in assay [4].

In the case of ATATTAAG, the binding signal in assay [1] was 0.196 % of ANNNNAAN 8-mers; in assay [2], 0.214 % of ANNNNAAN 8-mers; in assay [3], 0.0882 % of ANNNNAAN 8-mers; in assay [4] it was 0.117 % of ANNNNAAN 8-mers.

ACGGGAAA: the binding signal in assay [1] was 0.0492 % of ANNNNAAN 8-mers; in assay [2] it was 0.0564 % of ANNNNAAN 8-mers; in assay [3], 0.0496 % of ANNNNAAN 8-mers; in assay [4], 0.0586 % of ANNNNAAN 8-mers.

As for ATGCGAAC, the binding signal in assay [1] was 0.04 % of ANNNNAAN 8-mers; in assay [2] it was 0.0357 % of ANNNNAAN 8-mers; in assay [3] it was 0.0386 % of ANNNNAAN 8-mers; in assay [4], 0.0347 % of ANNNNAAN 8-mers.

ACGGGAAG: the binding signal in assay [1] is 0.0332 % of ANNNNAAN 8-mers; in assay [2], 0.0339 % of ANNNNAAN 8-mers; in assay [3], 0.0254 % of ANNNNAAN 8-mers; in assay [4] it was 0.0347 % of ANNNNAAN 8-mers.

As for ACGAAAAT, the binding signal was 0.106 % of ANNNNAAN 8-mers in assay [1], 0.0949 % of ANNNNAAN 8-mers in assay [2], 0.139 % of ANNNNAAN 8-mers in assay [3] and 0.0834 % of ANNNNAAN 8-mers in assay [4].

As to ATCCGAAC, the binding signal in assay [1] is 0.0217 % of ANNNNAAN 8-mers; in assay [2], 0.0219 % of ANNNNAAN 8-mers; in assay [3], 0.0238 % of ANNNNAAN 8-mers; in assay [4], 0.0198 % of ANNNNAAN 8-mers.

In the case of AACCCAAA, the binding signal was 0.0233 % of ANNNNAAN 8-mers in assay [1], 0.0173 % of ANNNNAAN 8-mers in assay [2], 0.0277 % of ANNNNAAN 8-mers in assay [3] and 0.0206 % of ANNNNAAN 8-mers in assay [4].

As to ACTCGAAA, the binding signal in assay [1] is 0.0271 % of ANNNNAAN 8-mers; in assay [2] it was 0.0357 % of ANNNNAAN 8-mers; in assay [3] it was 0.0293 % of ANNNNAAN 8-mers; in assay [4], 0.0314 % of ANNNNAAN 8-mers.
